Compound activity: PubChem BioAssay, National Center for Advancing Translational Sciences (NCATS)
HCV inh: qHTS Assay for Inhibitors of Hepatitis C Virus (HCV). Huh7.5.1 HCVcc-Cre infection, luciferase reporter, 44 h. hit rate 3.4% among 340,000. Potency, µM (series often up to 41.8 µM), inactives show at the top dose activity change, negative = inhibition, actives largely listed as inhibitors
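Cells (1,000/well) were plated 4 h before compound, then infected with HCVcc-Cre virus (~0.5 moi). After 44 h further culture, infection was read as luciferase luminescence following a 15 min substrate incubation at room temperature.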
Pf growth 48h: Primary qHTS for delayed death inhibitors of the malarial parasite plastid, 48 hour incubation. P. falciparum luciferase growth in erythrocytes, 48 h. Potency, µM (highest dose often 28.7 µM), for the others: at the top dose activity change, negative = inhibition, most hits filed as inhibitors. hit rate 5.9% among 310,000. AID 504832, 2011
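Read-out is firefly luciferase luminescence from an integrated reporter in P. falciparum, so falling signal marks reduced parasite growth. Infected erythrocytes were at 2% hematocrit and 0.1% parasitemia (final) in Albumax-supplemented RPMI 1640.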
AmpC inh no detg: qHTS Inhibitors of AmpC Beta-Lactamase (assay without detergent) | Potency, µM (doses to about 57.1 µM), for inactives: top-dose activity change, negative = inhibition, actives largely listed as inhibitors | AmpC nitrocefin hydrolysis, absorbance 480 nm, 0.0001% Triton | AID 485341, 2010 | hit rate 0.52% among 330,000;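 also: plate controls were no compound for no effect and no enzyme for full effect; nearly all actives have a fitted effect of over 20% in size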
Target sequence (P00811 whole entry, looked up): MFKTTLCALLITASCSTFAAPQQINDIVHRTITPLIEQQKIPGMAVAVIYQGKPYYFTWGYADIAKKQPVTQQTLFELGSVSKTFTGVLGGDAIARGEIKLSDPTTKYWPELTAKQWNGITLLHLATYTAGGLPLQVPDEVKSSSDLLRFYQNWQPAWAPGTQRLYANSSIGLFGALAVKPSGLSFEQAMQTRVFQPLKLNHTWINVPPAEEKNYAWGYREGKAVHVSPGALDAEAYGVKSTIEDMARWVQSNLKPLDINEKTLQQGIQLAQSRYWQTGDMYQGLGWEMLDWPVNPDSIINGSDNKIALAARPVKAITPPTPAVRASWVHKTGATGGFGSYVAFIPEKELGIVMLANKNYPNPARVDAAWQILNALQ
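AmpC (5.3 nM in the dispensed reagent) in 20 mM phosphate pH 7.0 with 0.01% (detergent screen) or 0.0001% Triton X-100 was preincubated with compounds for 15 min at room temperature. Nitrocefin was then added from an 800 uM solution, and hydrolysis was followed at 480 nm.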
AmpC inh detg: qHTS Inhibitors of AmpC Beta-Lactamase (assay with detergent) | AmpC hydrolysis of nitrocefin, absorbance 480 nm, 0.01% Triton | Potency, µM (doses to about 114 µM), for inactives: at the highest dose activity change, negative = inhibition, most hits filed as inhibitors | hit rate 0.041% among 370,000;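 also: 0% = no-compound wells and -100% = no-enzyme wells; nearly all actives have a fitted effect of over 25% in size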
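20 mM phosphate pH 7.0 + 0.01% (detergent screen) or 0.0001% Triton X-100; 5.3 nM AmpC reagent; cpd preinc 15 min RT; nitrocefin (800 uM stock) to start; A480 q20 s × 4 min; Activity was normalised to no-enzyme and no-compound control wells.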
AMA1-RON2 inh: qHTS for Inhibitors of AMA1-RON; Towards Development of Antimalarial Drug Lead: Primary Screen; Plasmodium falciparum AMA1 (3D7) - RON2 peptide interaction; Potency, µM (doses to about 58.2 µM), without a hit: at the highest dose activity change, negative = inhibition, most hits filed as inhibitors; AlphaScreen AMA1-biotinylated RON2 peptide binding; hit rate 0.2% among 360,000; AID 720542, 2013;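 also: 0% = vehicle wells and -100% = peptide control; nearly all actives have a fitted effect of over 45% in size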
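AMA1 (3D7) with his tag at 25 nM final met compounds first, then biotinylated RON2 peptide at 25 nM; detection used donor plus acceptor beads, 10 µg/mL apiece, read by AlphaScreen after 30 min at room temperature.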
Pf growth 96h: Primary qHTS for delayed death inhibitors of the malarial parasite plastid, 96 hour incubation; hit rate 6.9% among 320,000; Potency, µM (titrated, usually from 28.7 µM), for inactives: at the highest dose activity change, negative = inhibition, actives largely listed as inhibitors; P. falciparum luciferase reporter growth, 96 h
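Parasite growth measured via integrated firefly luciferase reporter in P. falciparum. Infected erythrocytes at 2% hematocrit, 0.05% parasitemia final were treated 96 hours at 37 C under 5% CO2, and luminescence was read.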
* marks the source's active call; other numbers are inactive results; ? = inconclusive; . = no result given; [ ] = remark or other dose. Sampled rows, rich in hits. Any-hit rate of the full collection: about 11%. Calls follow the shape of the dose curve; as a rule, active = well fitted curve in the direction sought with a large enough effect; inconclusive = small, poorly fitted or top-dose-only effect, or another doubt; inactive = no such curve, though single readings can be large; an effect the other way counts as inactive or inconclusive. Unless noted, % is scaled to controls: 0 for no effect and ±100 for the full control effect; potency is read from the fitted curve at half-maximal effect.

SMILES	HCV inh	Pf growth 48h	AmpC inh no detg	AmpC inh detg	AMA1-RON2 inh	Pf growth 96h
COC(=O)c1c(NC(=O)CSc2nc3ccccc3c(=O)n2-c2ccccc2)sc(C)c1C	?	?	?	-3%	0%	9.3µM*
O=C(CCl)Nc1cccc(S(=O)(=O)NC2=NCCCCC2)c1	6.3µM*	.	-19%	.	20%	.
O=C(CN1CCN(c2cccc(Cl)c2)CC1)NCc1ccccc1	13%	1%	56%	-14%	-2%	10µM*
COc1ccc(-c2noc(CNS(=O)(=O)c3ccc(Br)cc3)n2)cc1OC	.	.	.	17%	.	.
COc1ccccc1COCC(O)CN1CCCCC1CO (stereo not drawn)	2%	-14%[0.00184 µM]	5%	-1%	-5%	?
Cc1ccc(N(CC(O)Cn2c3ccccc3c3ccccc32)S(C)(=O)=O)c(C)c1 (stereo not drawn)	-5%	4.7µM*	58%	-4%	0%	.
CCc1cc(-c2n[nH]c(C)c2-c2nc3ccccc3n2C)c(O)c(CN2CCN(C)CC2)c1O	?	12µM*	128%	-6%	38%	-25%
CCCOC(=O)c1cccc(NC(=O)CSc2nnc3cc(C)c4ccccc4n23)c1	.	.	.	2%	.	.
CCOC(=O)N1CCN(C(=O)c2ccc(Cn3c(=S)[nH]c4ccc(Br)cc4c3=O)cc2)CC1	?	12µM*	-13%	-3%	13%	3.7µM*
Cc1oc(-c2ccc(Cl)cc2)nc1CN1CCC(C(=O)NCCCN2CCN(c3cccc(Cl)c3)CC2)CC1	.	.	.	-7%	.	.
CC1Cc2cc(S(=O)(=O)CCC(=O)Nc3ccc(F)cc3)ccc2N1C(=O)C1CC1 (stereo not drawn)	.	.	.	1%	.	.
COc1ccc(C(=O)/C=C/C(=O)N(CC(=O)NC2CCCCC2)Cc2ccccc2)c(O)c1	?	?	18%	-2%	14%	2.6µM*
Cc1ccnc(N2CCCC(C(=O)NCc3cccs3)C2)n1 (stereo not drawn)	3%	-9%	-10%	1%	1%	9.3µM*
C/C(=N\Nc1ccccn1)c1ccc(C#N)cc1	-22%	-18%	-18%[11.4 µM]	-10%	-1%	-8%
Cc1c(C(=O)N(C)C)sc2c1c(=O)n(-c1ccc(F)cc1)c(=O)n2Cc1cc(=O)n2ccccc2n1	.	.	.	3%	.	.
Cc1cn(-c2ccccc2)c(C)c1/C=N\Nc1nc(N2CCOCC2)nc(N2CCOCC2)n1	-26%	8.3µM*	208%	3%	37%	6%
CCCc1ccc(OC(C)c2nc(-c3ccc(-n4cccc4)cc3)no2)cc1 (stereo not drawn)	.	.	.	2%	.	.
Cc1ccc2c(c1)nnn2C1CCN(S(=O)(=O)c2ccc(C(=O)N3C(C)CCCC3C)cc2)CC1 (stereo not drawn)	6.3µM*	?	86%	-3%	-6%	?
O=S(=O)(c1ccc(F)cc1)N1CCN(c2nc(-c3cccnc3)nc3ccccc23)CC1	?	9.3µM*	44%	1%	11%[11.6 µM]	10µM*
CCOC(=O)c1[nH]c2ccc(F)cc2c1NC(=O)CN1CCN(C/C=C/c2ccccc2)CC1	10µM*	9.3µM*	111%	-8%	-24%	5.9µM*
Cc1ncc(CO)c(/C=N/NC(=O)c2cc(Br)ccc2O)c1O	10%	?	-27%	-12%	4µM*	136%
CCc1ccc(C(O)(CC)C(CN2CCOCC2)c2ccccc2)cc1 (stereo not drawn)	-28%	12µM*	161%	3%	-7%	0%
CCOc1ccc(-n2c(SCC(=O)Nc3ccc(OC)cc3)nc3c(c2=O)SCC3)cc1	-9%	10%	-27%	-1%	0%	50%
O=C(c1ccc2c(c1)N(Cc1cccc(Cl)c1)C(=O)c1ccccc1S2(=O)=O)N1CCc2ccccc21	.	.	.	-6%	.	.
